# According to publication PMC11062922 (Nature Chemical Biology, 2023):
# Columns and labels:
# Set-up in all cases: species or system human, MV4-11 + K-562 + COLO205 + SK-N-BE2 + OVCAR-8
# AURKB = details: read-out: apparent Kd; compound concentrations: 100 nM and 1000 nM (sheet 'Samples'), CATDS: 9.3884210166783694E-2; n = 1
# CAMK2B = details: read-out: apparent Kd; compound concentrations: 100 nM and 1000 nM (sheet 'Samples'), CATDS: 0.10460822503909301; n = 1
# EIF2AK1 = details: read-out: apparent Kd; compound concentrations: 100 nM and 1000 nM (sheet 'Samples'), CATDS: 6.5022580640831398E-2; n = 1
# MAP2K5 = details: read-out: apparent Kd; compound concentrations: 100 nM and 1000 nM (sheet 'Samples'), CATDS: 0.13171106930199999; n = 1
# MAP3K4 = details: read-out: apparent Kd; compound concentrations: 100 nM and 1000 nM (sheet 'Samples'), CATDS: 6.3313755179161796E-2; n = 1
# MAP4K2 = details: read-out: apparent Kd; compound concentrations: 100 nM and 1000 nM (sheet 'Samples'), CATDS: 8.0363217180658503E-2; n = 1
# MAP4K3 = details: read-out: apparent Kd; compound concentrations: 100 nM and 1000 nM (sheet 'Samples'), CATDS: 7.0061337897802001E-2; n = 1
# NEK2 = details: read-out: apparent Kd; compound concentrations: 100 nM and 1000 nM (sheet 'Samples'), CATDS: 7.0707362303254903E-2; n = 1
# PTK6 = details: read-out: apparent Kd; compound concentrations: 100 nM and 1000 nM (sheet 'Samples'), CATDS: 9.6831640225396698E-2; n = 1
# RIPK3 = details: read-out: apparent Kd; compound concentrations: 100 nM and 1000 nM (sheet 'Samples'), CATDS: 5.9468743018389697E-2; n = 1
# STK3 = details: read-out: apparent Kd; compound concentrations: 100 nM and 1000 nM (sheet 'Samples'), CATDS: 6.0873779479402902E-2; n = 1
# STK4 = details: read-out: apparent Kd; compound concentrations: 100 nM and 1000 nM (sheet 'Samples'), CATDS: 7.2736683737858396E-2; n = 1
# YES1 = details: read-out: apparent Kd; compound concentrations: 100 nM and 1000 nM (sheet 'Samples'), CATDS: 8.4422564435587905E-2; n = 1
# AXL = details: read-out: apparent Kd; compound concentrations:100 nM and 1000 nM (sheet 'Samples'); n = 1
# ERBB3 = details: read-out: apparent Kd; compound concentrations:100 nM and 1000 nM (sheet 'Samples'); n = 1
# MAP3K1 = details: read-out: apparent Kd; compound concentrations:100 nM and 1000 nM (sheet 'Samples'); n = 1
# RET = details: read-out: apparent Kd; compound concentrations:100 nM and 1000 nM (sheet 'Samples'); n = 1
# ZAK = details: read-out: apparent Kd; compound concentrations:100 nM and 1000 nM (sheet 'Samples'); n = 1
# BUB1 = details: read-out: apparent Kd; compound concentrations:100 nM and 1000 nM (sheet 'Samples'); n = 1
# CDC42BPA = details: read-out: apparent Kd; compound concentrations:100 nM and 1000 nM (sheet 'Samples'); n = 1
# CDC42BPB = details: read-out: apparent Kd; compound concentrations:100 nM and 1000 nM (sheet 'Samples'); n = 1
# CDC42BPG = details: read-out: apparent Kd; compound concentrations:100 nM and 1000 nM (sheet 'Samples'); n = 1
# CDC7 = details: read-out: apparent Kd; compound concentrations:100 nM and 1000 nM (sheet 'Samples'); n = 1
# LATS1 = details: read-out: apparent Kd; compound concentrations:100 nM and 1000 nM (sheet 'Samples'); n = 1
# MELK = details: read-out: apparent Kd; compound concentrations:100 nM and 1000 nM (sheet 'Samples'); n = 1
# PIM1 = details: read-out: apparent Kd; compound concentrations:100 nM and 1000 nM (sheet 'Samples'); n = 1
# PKN1 = details: read-out: apparent Kd; compound concentrations:100 nM and 1000 nM (sheet 'Samples'); n = 1
# PKN2 = details: read-out: apparent Kd; compound concentrations:100 nM and 1000 nM (sheet 'Samples'); n = 1
# PRKCA = details: read-out: apparent Kd; compound concentrations:100 nM and 1000 nM (sheet 'Samples'); n = 1
# PRKCB = details: read-out: apparent Kd; compound concentrations:100 nM and 1000 nM (sheet 'Samples'); n = 1
# PRKCD = details: read-out: apparent Kd; compound concentrations:100 nM and 1000 nM (sheet 'Samples'); n = 1
# PRKCI = details: read-out: apparent Kd; compound concentrations:100 nM and 1000 nM (sheet 'Samples'); n = 1
# PRKG1 = details: read-out: apparent Kd; compound concentrations:100 nM and 1000 nM (sheet 'Samples'); n = 1
# PRKX = details: read-out: apparent Kd; compound concentrations:100 nM and 1000 nM (sheet 'Samples'); n = 1
# ROCK2 = details: read-out: apparent Kd; compound concentrations:100 nM and 1000 nM (sheet 'Samples'); n = 1
# RPS6KA4 = details: read-out: apparent Kd; compound concentrations:100 nM and 1000 nM (sheet 'Samples'); n = 1
# RPS6KA5 = details: read-out: apparent Kd; compound concentrations:100 nM and 1000 nM (sheet 'Samples'); n = 1
# RPS6KB1 = details: read-out: apparent Kd; compound concentrations:100 nM and 1000 nM (sheet 'Samples'); n = 1
smiles,measurement,setting,value
Cn1cc(-c2ccc3c(c2)CCN3C(=O)Cc2ccccc2Cl)c2c(N)ncnc21 [GSK2608885A],potency estimated from few doses,AURKB,0.825 µM
same,potency estimated from few doses,CAMK2B,0.685 µM
same,potency estimated from few doses,EIF2AK1,1.79 µM
same,potency estimated from few doses,MAP2K5,0.478 µM
same,potency estimated from few doses,MAP3K4,1.92 µM
same,potency estimated from few doses,MAP4K2,1.11 µM
same,potency estimated from few doses,MAP4K3,1.49 µM
same,potency estimated from few doses,NEK2,1.46 µM
same,potency estimated from few doses,PTK6,0.781 µM
same,potency estimated from few doses,RIPK3,2.28 µM
same,potency estimated from few doses,STK3,2.13 µM
same,potency estimated from few doses,STK4,1.37 µM
same,potency estimated from few doses,YES1,1 µM
Cl.O=C(Nc1ccc(Oc2ccc3[nH]c(NC(=O)c4ccco4)nc3c2)cc1)Nc1cc(C(F)(F)F)ccc1F [GW683134A_KCGS],potency estimated from few doses,AXL,1.64 µM
same,potency estimated from few doses,ERBB3,1.13 µM
same,potency estimated from few doses,MAP3K1,2 µM
same,potency estimated from few doses,RET,0.498 µM
same,potency estimated from few doses,ZAK,2.15 µM
CCn1c(-c2nonc2N)nc2cncc(C(=O)N3CCNCC3)c21.Cl [SB-759335-B],potency estimated from few doses,BUB1,0.543 µM
same,potency estimated from few doses,CDC42BPA,1.08 µM
same,potency estimated from few doses,CDC42BPB,1.64 µM
same,potency estimated from few doses,CDC42BPG,2.06 µM
same,potency estimated from few doses,CDC7,2.08 µM
same,potency estimated from few doses,LATS1,1.94 µM
same,potency estimated from few doses,MELK,1.04 µM
same,potency estimated from few doses,PIM1,0.501 µM
same,potency estimated from few doses,PKN1,0.813 µM
same,potency estimated from few doses,PKN2,0.119 µM
same,potency estimated from few doses,PRKCA,1.9 µM
same,potency estimated from few doses,PRKCB,1.51 µM
same,potency estimated from few doses,PRKCD,1.2 µM
same,potency estimated from few doses,PRKCI,2.02 µM
same,potency estimated from few doses,PRKG1,0.135 µM
same,potency estimated from few doses,PRKX,0.75 µM
same,potency estimated from few doses,ROCK2,0.0247 µM
same,potency estimated from few doses,RPS6KA4,0.723 µM
same,potency estimated from few doses,RPS6KA5,0.142 µM
same,potency estimated from few doses,RPS6KB1,0.115 µM
